rCAG RNA binder – binders of r(CAG) RNA repeats, primary screen, biochemical, fluorescence | r(CAG) RNA repeat, TO-PRO-1 dye displacement fluorescence | inhibition, % at 3 µM | hit rate 1.3% among 370,000 | AID 651821, 2012;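 active = inhibition above the plate cutoff, the mean of all test compounds on that plate plus 3 SD, cut at about 35% in these data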;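 note: 0% = DMSO alone and 100% = 100 µM mitoxantrone as full dye displacement; higher means more dye released from RNA so lower well fluorescence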
FAS-TE inh – FAS thioesterase domain inhibitors, primary screen, biochemical, fluorescence intensity, uHTS; Fatty acid synthase (Homo sapiens), P49327; recombinant FAS-TE, OMFH fluorogenic substrate, fluorescence endpoint; AID 602261, 2012; hit rate 0.67% among 360,000; inhibition, % at 15 µM;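 active = compounds whose normalised, plate-corrected inhibition of enzyme fluorescence in the single-dose primary screen is 50% or more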;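 note: 0% = DMSO with enzyme and 100% = substrate without enzyme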
MPTP block – mitochondrial permeability transition pore inhibitors, primary screen, biochemical, isolated mouse mitochondria, absorbance. Ca2+ swelling absorbance, 30 min. inhibition, % at 10 µM. hit rate 1.4% among 360,000. AID 602449, 2012;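 active = inhibition of 50% or more, scaled per plate between neutral and stimulator controls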;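 note: 0% = DMSO wells given calcium and 100% = 1 mM EGTA wells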
GRIN3A LBD mod – binders of NR3A ligand-binding domain, primary screen, biophysical, differential scanning fluorimetry, uHTS; Glutamate receptor ionotropic, NMDA 3A (GRIN3A) ligand-binding domain; NR3A LBD differential scanning fluorimetry, Tm shift; 0% = protein alone, 100% = glycine-bound protein; Tm shift relative to glycine control, % at 25 µM; hit rate 2.5% among 340,000;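 active = melting temperature shift of at least 10% of the positive control shift, at one fixed dose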
Myeloid diff MLP – induction of myeloid progenitor differentiation, primary screen, cell-based, flow cytometry, MLPCN library | ER-HoxA9 myeloid progenitors, lysozyme-GFP differentiation | calls only at 10 µM | hit rate 1% among 360,000;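 active = normalized GFP-positive differentiation at or above the plate's own cutoff, the solvent-only control mean plus 3 SD; inconclusive = no clear call, values can overlap the other calls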;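 note: cells exposed to compound for four days before flow analysis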
rCAG bind conf – small molecules binding CAG repeat RNA – biochemical, fluorescence, confirmation; shares compounds with rCAG RNA binder; r(CAG) RNA repeat, TO-PRO-1 dye displacement fluorescence; inhibition, % at 3 µM; hit rate 70% among 4,300; AID 652065, 2013;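 active = inhibition above a per-plate cutoff, the mean inhibition of sample wells plus 3 SD, cut at about 35% in these data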;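 note: loss of TO-PRO-1 fluorescence as compound displaces dye from 1x1 AA loop RNA; 0% = DMSO only wells and 100% = 100 µM mitoxantrone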
DNA CAG counter – displacement of TO-PRO-1 from CAG DNA duplex, counter-screen for rCAG RNA repeat binder project, biochemical, fluorescence, TO-PRO-1 dye, d(CAG) DNA oligo. shares compounds with rCAG RNA binder. d(CAG) DNA oligo TO-PRO-1 dye displacement. inhibition, % at 3 µM. hit rate 94% among 4,300. AID 652068, 2013;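 active = inhibition above its plate's cutoff, the mean test-well inhibition plus 3 SD, cut at about 4.8% in these data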;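 note: 0% = DNA dye mix with DMSO and 100% = 100 µM mitoxantrone; hits displace the dye from DNA and so lower well fluorescence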
dCAG dye DR – inhibitors of DNA CAG/GTC TO-PRO-1 complex, dose response, counter-screen for rCAG RNA repeat binder project, biochemical, fluorescence, TO-PRO-1 dye. shares compounds with rCAG RNA binder. hit rate 20% among 250. DNA CAG/GTC duplex TO-PRO-1 dye displacement fluorescence. IC50, µM. AID 686960, 2013; in the data active = IC50 below about 10 µM
Active calls of the source: *; i = inactive; ? = inconclusive; nt = no result shown. Hits are enriched below; roughly 5.7% of the tested compounds scored in any of these assays.

SMILES	rCAG RNA binder	FAS-TE inh	MPTP block	GRIN3A LBD mod	Myeloid diff MLP	rCAG bind conf	DNA CAG counter	others
C=CCN(CC#CC1=CCCCC1)Cc1ccccc1	-1	nt	nt	nt	nt	nt	nt
COc1cc(/C=C2/C(=O)NN(c3cccc(C)c3)C2=O)cc([N+](=O)[O-])c1O	39*	-3	1	-6	i	20	6.1*
Cc1ccc2[nH]c(=O)c(CN(CCc3ccccc3)C(c3nnnn3Cc3ccco3)C(C)C)cc2c1 (configuration not stated)	37*	26	2	-1	i	12	8.1*
CC[C@@H](CCCc1ccccc1OC)CCS(=O)(=O)C(C)(C)C	1	nt	nt	nt	nt	nt	nt
Cc1ccc(-c2nn(-c3ccccc3)cc2C(=O)Nc2ccc(C(=O)O)cc2)cc1	44*	2	1	-8	i	37*	8.2*
Cc1ccc(C(=O)Nc2ccc3nc(C)sc3c2)s1	1	-6	-2	5	i	nt	nt
N#CC(C#N)=C(N)Nc1cccc(Cl)c1	-2	-6	-3	2	i	nt	nt
CCCCN(C(=O)c1ccc(S(=O)(=O)N2CCC(C)CC2)cc1)C1CCS(=O)(=O)C1 (configuration not stated)	-8	-2	-2	-2	i	nt	nt
O=C(O)c1cccc2c1C(=O)c1ccccc1C2=O	0	-2	-1	0	i	nt	nt
CCN=c1scc(C)n1/N=C/c1cc(Br)c(O)c(Br)c1	36*	7	1	-3	i	42*	18*
Cc1c(CCC(=O)N[C@@H](C)C(=O)O)c(=O)oc2cc3occ(-c4ccccc4)c3cc12	36*	3	1	-3	i	45*	9.8*
O=C1NN(c2cccc(Br)c2)C(=O)/C1=C\c1ccc(O)cc1	72*	-1	2	15*	i	27	11*
CCOc1cc(/C=C2/C(=O)NN(c3cccc(Cl)c3)C2=O)ccc1O	46*	-4	2	-1	i	23	7.5*
CCOc1cc(/C=C2\SC(=S)N(NS(=O)(=O)c3ccc(C)cc3)C2=O)ccc1O	70*	-2	19	-5	i	50*	19*
O=C1C(Cc2ccccc2)S/C(=N/N=C/c2ccco2)N1c1ccccc1 (configuration not stated)	11	-3	-2	3	i	nt	nt
CCN(CC)CCCN(C(=O)c1cccc(C)c1)c1nc(-c2ccc(OC)cc2)cs1	-2	4	0	2	i	nt	nt
CC(C)c1ccc(NC(=O)Nc2nc(C(N)C3CCCCC3)cs2)cc1 (configuration not stated)	35*	-30	3	nt	nt	21	5.5*
COCCN=c1scc(-c2ccccc2)n1/N=C/c1c[nH]c2ccccc12	11	24	4	4	i	nt	nt
O=c1[nH]n2c(=O)c3c([nH]c2c1N=Nc1cccc(C(F)(F)F)c1)CCCC3	99*	6	5	-1	i	76*	42*
CCOC(=O)c1c(-c2ccccc2Cl)csc1NC(=O)CSc1nc(C)cc(=O)[nH]1	38*	-9	43	-12	i	45*	15*
O=C(N[C@@H](Cc1cccnc1)C(=O)N1CCC[C@H]1C(=O)NCCc1ccccc1Cl)c1cccs1	0	nt	nt	nt	nt	nt	nt

Assay outcomes (PubChem BioAssay)
